# Assay outcomes deposited in PubChem by National Center for Advancing Translational Sciences (NCATS).
# AMA1 RON2 block – qHTS for Inhibitors of AMA1-RON; Towards Development of Antimalarial Drug Lead: Primary Screen | AlphaScreen AMA1-biotinylated RON2 peptide binding | hit rate 0.2% among 360,000 | Potency, µM (titrated, usually from 58.2 µM), inactives show at the highest dose activity change, negative = inhibition, actives largely listed as inhibitors | Plasmodium falciparum AMA1 (3D7) - RON2 peptide interaction;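 note: potency is the fitted concentration of half-maximal effect; 0% = vehicle wells and -100% = peptide control; nearly all actives have a fitted effect of over 45% in size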
#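 AMA1 (3D7) with his tag at 25 nM final met compounds first, then biotinylated RON2 peptide at 25 nM; detection used donor plus acceptor beads, 10 µg/mL apiece, read by AlphaScreen after 30 min at room temperature.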
# Pf growth 96h – Primary qHTS for delayed death inhibitors of the malarial parasite plastid, 96 hour incubation | AID 504834, 2011 | Potency, µM (doses to about 28.7 µM), inactives show top-dose activity change, negative = inhibition, most hits filed as inhibitors | P. falciparum luciferase reporter growth, 96 h | hit rate 6.9% among 320,000; note: potency is the fitted concentration of half-maximal effect; % is set by controls: 0 for no effect and ±100 for the full control effect
#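 Infected RBCs, 2% Hct / 0.05% parasitemia final; luciferase-reporter P. falciparum; cpd 96 h, 37 C, 5% CO2; luciferase detection reagent; luminescence.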
# SARS PLpro yeast – qHTS of Yeast-based Assay for SARS-CoV PLP | S. cerevisiae expressing SARS-CoV PLpro, growth rescue | hit rate 0.19% among 330,000 | Potency, µM (series often up to 32.9 µM), for inactives: top-dose activity, positive = growth rescue, actives largely listed as activators | AID 485353, 2010; calls by dose curve; note: potency is the fitted concentration of half-maximal effect; 0% is about no effect; nearly all actives have a fitted effect of over 55% in size
# Shiga toxin inh – A qHTS for Small Molecule Inhibitors of Shiga Toxin. inhibition, % at 38.7 µM. AID 2315, 2010. Vero cells, Shiga toxin protein synthesis inhibition reporter. hit rate 9.2% among 290,000; in the data active = inhibition mostly above about 28%, no sharp cut-off; inactive = mostly below about 43%; note: 0% is about no effect
# Cycloheximide cs – Cycloheximide Counterscreen for Small Molecule Inhibitors of Shiga Toxin. cell reporter, cycloheximide protein synthesis inhibition counterscreen. max response, %. hit rate 12% among 300,000. AID 2314, 2010; in the data active = max response mostly above about 13%, no sharp cut-off; inactive = mostly below about 14%; note: read at 38.3 µM for the half of the compounds with a filed dose; 0% is about no effect
# Pf growth 48h – Primary qHTS for delayed death inhibitors of the malarial parasite plastid, 48 hour incubation; P. falciparum luciferase growth in erythrocytes, 48 h; Potency, µM (doses to about 28.7 µM), for the others: top-dose activity change, negative = inhibition, most hits filed as inhibitors; hit rate 5.9% among 310,000; AID 504832, 2011; note: potency is the fitted concentration of half-maximal effect; % is set by controls: 0 for no effect and ±100 for the full control effect
#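 Read-out is firefly luciferase luminescence from an integrated reporter in P. falciparum, so falling signal marks reduced parasite growth. Infected erythrocytes were at 2% hematocrit and 0.1% parasitemia (final) in Albumax-supplemented RPMI 1640.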
# Active calls of the source: *; i = inactive; ? = inconclusive; nt = no result given. The list is not random: actives were taken first. Their share in the collection is about 19%. Unless noted, calls come from the whole dose curve; as a rule, active = well fitted curve in the direction sought with a large enough effect; inconclusive = small, poorly fitted or top-dose-only effect, or another doubt; inactive = no such curve, though single readings can be large; an effect the other way counts as inactive or inconclusive.
SMILES,AMA1 RON2 block,Pf growth 96h,SARS PLpro yeast,Shiga toxin inh,Cycloheximide cs,Pf growth 48h
CC(/C=C/c1ccccc1)=N\NC(=S)NC(C)C,44%,4.7µM*,-2%,99*,82*,-23%
O=C(COC(=O)c1ccccc1F)NC1CCCC1,12%,32%,1%,36*,37*,21%
CCOC(=O)C1(CCc2ccccc2)CCN(C(=O)CN2CCOC2=O)CC1,-11%,1.7µM*,1%,46,21*,26%
CCN(c1ccc(NC(=O)c2ccc(Cl)nc2)cc1)C(C)C,0%,25%,1%,38*,24*,6%
Cc1cccc(N2CCN(C(=O)c3cc4cc(F)ccc4[nH]3)CC2)c1C,-2%,13µM*,2%,67,3,1.7µM*
Cc1cccc(C(C)C)c1NC(=O)CN1C(=O)NC2(CCc3ccccc32)C1=O (stereo not drawn),0%,?,0%,nt,nt,-7%
COC(=O)C1=NN(c2ccc(C)cc2)C2(S1)SC(C(C)=O)=C(C)N2c1ccccc1 (stereo not drawn),-6%,nt,-3%,-11,1,10µM*
O=C(c1ccccc1)N1N=C(c2ccccc2)CC1c1ccccc1[N+](=O)[O-] (stereo not drawn),5%,1.7µM*,1%,-9,-2,?
O=C(CN(Cc1cccs1)C(=O)CCC(=O)Nc1ccccn1)NCc1ccccc1,-21%,57%,1%,-19,-1,2%
O=C1CNC(=S)N1Cc1ccccc1Cl,24%,-4%,3%,10,-5,nt
Cc1nc(CC(=O)c2c(C)cc(O)cc2O)cs1,-11%,1%,-1%,9,4,11%
COc1ccc(-c2cc(C(=O)NN)[nH]n2)cc1OC,62%,6%,-1%,12,8,7%
COc1ccc2c(Cl)c(C(=O)NN3CCN(C)CC3)sc2c1,11%,?,1%,26,23*,11%
COc1ccc(/C=C(\C#N)C(=O)C(C)(C)n2cncn2)cc1,11%,3.7µM*,1%,-11,-1,29%
O=C(N/N=C/c1c(Nc2cccc(C(F)(F)F)c2)nc2ccccn2c1=O)c1ccccc1[N+](=O)[O-],18%,?,?,26,-4,2%
Cc1cc2cc(CCNC(=O)CCc3ccccc3)c(=O)[nH]c2cc1C,-2%,?,3%,-8,-1,?
O=C(Nc1cccc(Cl)c1Cl)c1ccc(-c2ccccc2)cc1,0%,273%,7%,9,8,26%
CCCC(=O)Nc1nnc([C@H]2C[C@H](O)[C@@H](CO)O2)s1,23%,nt,nt,nt,nt,nt
CCN1CC=C(c2c[nH]c3ccccc23)CC1,12%,40%,?,26,-1,1µM*
CCCSc1nc2cc(C)c(C)cc2n1CC(C)O (stereo not drawn),6%,27%,-2%,72*,26*,31%
COc1ccc(C2C(C(=O)N3CCN(c4ccccn4)CC3)CCC(=O)N2c2ccc(OC)cc2)cc1 (stereo not drawn),-1%,9%,3%,7,1,-5%
O=C(COc1ccc2c(-c3ccccc3)cc(=O)oc2c1)Nc1ccc(CCO)cc1,-5%,30%,13%,2,-1,29%
CCOC(=O)N/N=C\c1ccc(OC/C=C/c2ccccc2)cc1,1%,?,9%,18,12,?
O=C(c1ccco1)N1CCN(C(=O)C23CC4CC(CC(C4)C2)C3)CC1,-4%,?,-7%,-7,-2,2%
Clc1ccc2c(c1)C(OC1CN3CCC1CC3)c1ccccc1CS2 (stereo not drawn),-10%,?,3%,-18,-9,?
CC(=O)Nc1ccc(OS(=O)(=O)c2ccccc2C)cc1,2%,23%,-1%,8,8,20%
CCOc1ccc(OCC)c(-c2c(=O)n(OCc3ccccc3Br)c3ccccc3[n+]2[O-])c1,-6%,9.3µM*,1%,-2,8,?
Cc1ccc(S(=O)(=O)N2CCN(S(=O)(=O)c3ccccc3Br)CC2)cc1,-9%,nt,7%,nt,nt,nt
